# Out of some 2,000 compounds screened, about 110 (5.5%) showed an effect of 50% or more. The sample holds strong results, similar compounds and a random draw of the others, so the mix is not that of the screen.
# Biological target: Genome polyprotein (dengue virus type 2) (UniProt P29990)
# [1] = Thailand/16681/1984, Concentration 25.0 uM, Number of replicates 1.0
compound,measurement,setting,value
CCCC[C@H](NC(C)=O)C(=O)N[C@H](C(=O)Nc1cccc(C(N)=O)c1)c1ccc(OCc2ccccc2)cc1,inhibition,"Thailand/16681/1984, Concentration 49.5 uM, Number of replicates 2.0, Standard deviation 1.3015902921422546 %",-0.513%
same,inhibition,"Thailand/16681/1984, Concentration 99.01 uM, Number of replicates 2.0, Standard deviation 0.5153915569037094 %",3.33%
same,inhibition,"Thailand/16681/1984, Concentration 198.0 uM, Number of replicates 2.0, Standard deviation 0.5711740910196359 %",8.87%
c1cnc(C2CCN(Cc3c[nH]c4ccccc34)CC2)nc1,inhibition,"Thailand/16681/1984, Concentration 49.5 uM, Number of replicates 2.0, Standard deviation 0.0814293971969877 %",-4.94%
same,inhibition,"Thailand/16681/1984, Concentration 99.01 uM, Number of replicates 2.0, Standard deviation 1.1974150626674833 %",-3.24%
same,inhibition,"Thailand/16681/1984, Concentration 198.0 uM, Number of replicates 2.0, Standard deviation 1.6263665310687148 %",-1.42%
COC(=O)c1csc(Cn2ncc(C3CCNCC3)c2C)n1,inhibition,"Thailand/16681/1984, Concentration 49.5 uM, Number of replicates 2.0, Standard deviation 0.7717951129802201 %",-5.62%
same,inhibition,"Thailand/16681/1984, Concentration 99.01 uM, Number of replicates 2.0, Standard deviation 0.8815947340216488 %",-4.23%
same,inhibition,"Thailand/16681/1984, Concentration 198.0 uM, Number of replicates 2.0, Standard deviation 1.4332580373412276 %",-2.98%
O=C(Cc1cnc[nH]1)NC1CCN(C(=O)c2cccc3[nH]ncc23)CC1,inhibition,"Thailand/16681/1984, Concentration 49.5 uM, Number of replicates 2.0, Standard deviation 0.5712330544607026 %",-0.001%
same,inhibition,"Thailand/16681/1984, Concentration 99.01 uM, Number of replicates 2.0, Standard deviation 0.88648652906749 %",0.297%
same,inhibition,"Thailand/16681/1984, Concentration 198.0 uM, Number of replicates 2.0, Standard deviation 1.4162803173835237 %",-0.087%
O=Cc1ccc(N2CCC(C(=O)Nc3n[nH]c4ccc(Br)cc34)CC2)cc1,inhibition,[1],10.1%
CCN(CC)S(=O)(=O)c1ccc(NC(=O)C2CCN(c3ccc(C=O)cc3)CC2)cc1,inhibition,[1],12.2%
O=C(Nc1cc2c(cc1C1CC1)CNC2)c1cc(F)cc2[nH]ncc12,inhibition,"Thailand/16681/1984, Concentration 99.5 uM, Number of replicates 2.0, Standard deviation 0.34945873996674337 %",63.1%
same,inhibition,"Thailand/16681/1984, Concentration 295.6 uM, Number of replicates 2.0, Standard deviation 0.6526301250248825 %",85.2%
COc1cc(Cc2c(-c3ccc(F)cc3)noc2C)nc(N2CCNCC2)n1,inhibition,"Thailand/16681/1984, Concentration 49.5 uM, Number of replicates 2.0, Standard deviation 0.4285559202279565 %",-0.048%
same,inhibition,"Thailand/16681/1984, Concentration 99.01 uM, Number of replicates 2.0, Standard deviation 0.4007548684992308 %",1.07%
same,inhibition,"Thailand/16681/1984, Concentration 198.0 uM, Number of replicates 2.0, Standard deviation 0.4757654271085549 %",6.24%
O=Cc1ccc(N2CCC(C(=O)NCc3c(F)ccc(F)c3F)CC2)cc1,inhibition,[1],12.3%
O=Cc1ccc(N2CCC(C(=O)NCCc3ccc(Cl)c(Cl)c3)CC2)cc1,inhibition,[1],11.5%
CCN(CC)C1CCN(C(=O)C2CCN(c3ccc(C=O)cc3)CC2)CC1,inhibition,[1],12.6%
C[C@@H](NC(=O)c1cc(Cl)ccc1NS(=O)(=O)c1ccc(Oc2ccccc2Cl)cc1)C1COC1,inhibition,"Thailand/16681/1984, Concentration 49.5 uM, Number of replicates 2.0, Standard deviation 0.4885797549298071 %",59.2%
same,inhibition,"Thailand/16681/1984, Concentration 99.01 uM, Number of replicates 2.0, Standard deviation 0.152624190876378 %",68.4%
same,inhibition,"Thailand/16681/1984, Concentration 198.0 uM, Number of replicates 2.0, Standard deviation 0.02447349481851786 %",59.2%
C[C@@H](NC(=O)c1cc(Cl)ccc1NS(=O)(=O)c1ccc(Oc2ccccc2Cl)cc1)[C@H]1CCCO1,inhibition,"Thailand/16681/1984, Concentration 49.5 uM, Number of replicates 2.0, Standard deviation 0.29635236214386457 %",82.5%
same,inhibition,"Thailand/16681/1984, Concentration 99.01 uM, Number of replicates 2.0, Standard deviation 0.052507555399236044 %",84.4%
same,inhibition,"Thailand/16681/1984, Concentration 198.0 uM, Number of replicates 2.0, Standard deviation 0.13838732262418607 %",80.7%
Cc1cnccc1NC(=O)c1cc(C2CCCC2)n(C)c1C,inhibition,"Thailand/16681/1984, Concentration 49.5 uM, Number of replicates 2.0, Standard deviation 1.895573393565592 %",-3.53%
same,inhibition,"Thailand/16681/1984, Concentration 99.01 uM, Number of replicates 2.0, Standard deviation 0.7217418528634704 %",-1.88%
same,inhibition,"Thailand/16681/1984, Concentration 198.0 uM, Number of replicates 2.0, Standard deviation 1.3851925911876457 %",0.718%
CC(C)CNC(=O)c1cc(Cl)ccc1NS(=O)(=O)c1ccc(Oc2ccccc2Cl)cc1,inhibition,"Thailand/16681/1984, Concentration 49.5 uM, Number of replicates 2.0, Standard deviation 0.23411798845789034 %",89.6%
same,inhibition,"Thailand/16681/1984, Concentration 99.01 uM, Number of replicates 2.0, Standard deviation 0.14645254355523077 %",88.7%
same,inhibition,"Thailand/16681/1984, Concentration 198.0 uM, Number of replicates 2.0, Standard deviation 0.2542297902177128 %",84.4%
CCCCCNC(=O)c1cc(Cl)ccc1NS(=O)(=O)c1ccc(Oc2ccccc2Cl)cc1,inhibition,"Thailand/16681/1984, Concentration 49.5 uM, Number of replicates 2.0, Standard deviation 0.23227296801747743 %",78.7%
same,inhibition,"Thailand/16681/1984, Concentration 99.01 uM, Number of replicates 2.0, Standard deviation 0.006678758202430312 %",76.9%
same,inhibition,"Thailand/16681/1984, Concentration 198.0 uM, Number of replicates 2.0, Standard deviation 0.04271599955318515 %",65.6%
CC[C@H](C#N)NC(=O)c1cc(Cl)ccc1NS(=O)(=O)c1ccc(Oc2ccccc2Cl)cc1,inhibition,"Thailand/16681/1984, Concentration 49.5 uM, Number of replicates 2.0, Standard deviation 0.706613157296788 %",44.6%
same,inhibition,"Thailand/16681/1984, Concentration 99.01 uM, Number of replicates 2.0, Standard deviation 0.473003628419333 %",22.1%
same,inhibition,"Thailand/16681/1984, Concentration 198.0 uM, Number of replicates 2.0, Standard deviation 1.2548162043536224 %",2.91%
C[C@@H](CS(C)(=O)=O)NC(=O)c1cc(Cl)ccc1NS(=O)(=O)c1ccc(Oc2ccccc2Cl)cc1,inhibition,"Thailand/16681/1984, Concentration 49.5 uM, Number of replicates 2.0, Standard deviation 0.5989303195749703 %",51.1%
same,inhibition,"Thailand/16681/1984, Concentration 99.01 uM, Number of replicates 2.0, Standard deviation 0.4213875631597994 %",57%
same,inhibition,"Thailand/16681/1984, Concentration 198.0 uM, Number of replicates 2.0, Standard deviation 0.24651523106627876 %",43%
COC[C@@H](C)CNC(=O)c1cc(Cl)ccc1NS(=O)(=O)c1ccc(Oc2ccccc2Cl)cc1,inhibition,"Thailand/16681/1984, Concentration 49.5 uM, Number of replicates 2.0, Standard deviation 0.2816677257730929 %",82.2%
same,inhibition,"Thailand/16681/1984, Concentration 99.01 uM, Number of replicates 2.0, Standard deviation 0.03025941418209339 %",83.8%
same,inhibition,"Thailand/16681/1984, Concentration 198.0 uM, Number of replicates 2.0, Standard deviation 0.3452939569842909 %",76.9%
CNC(=O)[C@@H](C)CNS(=O)(=O)c1ccc(Oc2ccccc2Cl)cc1,inhibition,"Thailand/16681/1984, Concentration 49.5 uM, Number of replicates 2.0, Standard deviation 0.8337442367954725 %",-0.747%
same,inhibition,"Thailand/16681/1984, Concentration 99.01 uM, Number of replicates 2.0, Standard deviation 0.25212885411314173 %",0.957%
same,inhibition,"Thailand/16681/1984, Concentration 198.0 uM, Number of replicates 2.0, Standard deviation 0.23111814436827896 %",2.51%
